{
  "source": "the supplement of paper PMC12024529",
  "data": [
    {"system": "HEK293 WT BDD-FVIII-Gluc", "assay": "secreted FVIII-Gluc luciferase Z-score vs DMSO control; higher = more FVIII-Gluc secretion", "details": "5 µM", "experimental": "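Natural plant-compound library (480 compounds, ST catalogue IDs) screened on HEK293 cells stably expressing WT BDD-FVIII-Gaussia luciferase fusion at 5 µM. Secreted Gluc activity in the medium is given as a Z-score relative to DMSO controls.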", "values": [
      {"smiles": "O=c1cc(-c2ccccc2O)oc2c1ccc1ccccc12", "secreted FVIII-Gluc luciferase Z-score": 0.301},
      {"smiles": "CC1C(=O)OC2CC34C5CC(C(C)(C)C)C36C(OC(=O)C6O)OC4(C(=O)O5)C21O", "note": "(stereo not given)", "secreted FVIII-Gluc luciferase Z-score": -0.604},
      {"smiles": "O=c1cnn(C2OC(CO)C(O)C2O)c(=O)[nH]1", "note": "(stereo not given)", "secreted FVIII-Gluc luciferase Z-score": -2.33},
      {"smiles": "C=C[C@@]1(C)C=C2CC[C@@H]3[C@](C)(CCC[C@@]3(C)C(=O)O)[C@H]2CC1", "secreted FVIII-Gluc luciferase Z-score": -0.481},
      {"smiles": "O=c1cc(-c2ccc(O)cc2)oc2cc(O)cc(O)c12", "secreted FVIII-Gluc luciferase Z-score": 0.864},
      {"smiles": "CC(=O)[C@H]1CC[C@H]2[C@@H]3CCC4=CC(=O)CC[C@]4(C)[C@H]3CC[C@]12C", "secreted FVIII-Gluc luciferase Z-score": 0.00749},
      {"smiles": "CC(C)(S)[C@H](N)C(=O)O", "secreted FVIII-Gluc luciferase Z-score": 0.41},
      {"smiles": "CO[C@@H]1[C@@H](OC2OC(C)C(OC3CC(C)(O)C(O)C(C)O3)C(N(C)C)C2O)[C@@H](CC=O)C[C@@H](C)[C@@H](OC2CCC(N(C)C)C(C)O2)/C=C/C=C/C[C@@H](C)OC(=O)C[C@H]1O", "note": "(stereo not given in full)", "secreted FVIII-Gluc luciferase Z-score": 0.36},
      {"smiles": "COc1cn(C2OC(CO)C(O)C2O)c(=O)[nH]c1=O", "note": "(stereo not given)", "secreted FVIII-Gluc luciferase Z-score": -0.271},
      {"smiles": "COc1ccc(C2OCC3(COC(C)=O)C(C)C=C(C)C2C3C)cc1", "note": "(stereo not given)", "secreted FVIII-Gluc luciferase Z-score": -1.63},
      {"smiles": "CCCCCCCCCCCC1=C(O)C(=O)C=C(O)C1=O", "secreted FVIII-Gluc luciferase Z-score": 0.529},
      {"smiles": "COc1cc2ccc(=O)oc2c(O)c1O", "secreted FVIII-Gluc luciferase Z-score": 0.185},
      {"smiles": "OCC1(O)OC[C@H](O)[C@@H](O)[C@@H]1O", "note": "(stereo not given in full)", "secreted FVIII-Gluc luciferase Z-score": 0.437},
      {"smiles": "CC(C)CC(NC(=O)C(NC(=O)NC(Cc1ccccc1)C(=O)O)C1CCN=C(N)N1)C(=O)NC(C=O)Cc1ccccc1", "note": "(stereo not given)", "secreted FVIII-Gluc luciferase Z-score": 0.979},
      {"smiles": "N[C@H](Cc1c[nH]c2ccccc12)C(=O)O", "secreted FVIII-Gluc luciferase Z-score": 0.298},
      {"smiles": "CC/C=C\\C[C@H]1C(=O)CC[C@@H]1CC(=O)O", "secreted FVIII-Gluc luciferase Z-score": 0.253},
      {"smiles": "Cc1ccc(CC(Cc2nc3ccccc3[nH]2)c2nc3ccccc3[nH]2)cc1", "note": "(stereo not given)", "secreted FVIII-Gluc luciferase Z-score": 0.284},
      {"smiles": "COc1cc2nc(N3CCN(C(=O)c4ccco4)CC3)nc(N)c2cc1OC", "secreted FVIII-Gluc luciferase Z-score": 0.161},
      {"smiles": "OC[C@@H]1OC(O)[C@@H](O)[C@H](O)[C@H]1O[C@H]1O[C@H](CO)[C@@H](O)[C@H](O)[C@H]1O", "note": "(stereo not given in full)", "secreted FVIII-Gluc luciferase Z-score": 0.204},
      {"smiles": "O=C(O)C1(O)CC(O)C(O)C(O)C1", "note": "(stereo not given)", "secreted FVIII-Gluc luciferase Z-score": 0.456}
    ]}
  ]
}
